According to the supplement of paper PMC12808144:
Values without a mark were called inactive.

System: Mel-DCC-11-R
Assay: cell viability relative to DMSO control (fraction of DMSO control); higher = less cytotoxic, active = 0.8 or less
Conditions: 1 µM; 120 h; vemurafenib co-treatment 0 µM
How it was run: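 Cells in 40 µl per well went into 384-well plates pre-spotted acoustically with a TargetMol library of 315 approved anti-cancer drugs, each at 1 µM in duplicate, for 120 h. Seeding was 2500/well for NHEM-hTERT immortalized melanocytes and 1500/well for patient-derived Mel-DCC-11 and its resistant subline Mel-DCC-11-R, which was run alone and with 8 µM of its selecting drug. Luminescence was read with ATPlite 1step. Viability was normalised to vehicle-treated controls and averaged over duplicates.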

Compound | cell viability
Nc1nc(=O)c2c([nH]1)NC[C@H](CNc1ccc(C(=O)N[C@@H](CCC(=O)[O-])C(=O)[O-])cc1)N2C=O.[Ca+2] [Calcium Levofolinate] | 1.8
C=CC(=O)N1CCC[C@@H](n2nc(-c3ccc(Oc4ccccc4)cc3)c3c(N)ncnc32)C1 [Ibrutinib] | 0.855
COc1cccc2c1C(=O)c1c(O)c3c(c(O)c1C2=O)C[C@@](O)(C(C)=O)C[C@@H]3O[C@H]1C[C@H](N)[C@H](O)[C@H](C)O1.Cl [Daunorubicin hydrochloride] | 0.0677 (active)
COc1ccc2cc1Oc1ccc(cc1)C[C@H]1c3cc(c(OC)cc3CCN1C)Oc1c(OC)c(OC)cc3c1[C@H](C2)N(C)CC3 [Tetrandrine] | 0.886
C1=C/COCc2cc(ccc2OCCN2CCCC2)Nc2nccc(n2)-c2cccc(c2)COC/1 [Pacritinib] | 1.46
CC(C)Cn1cnc2c(N)nc3ccccc3c21 [Imiquimod] | 0.897
c1cn2cc(-c3ccc4cn[nH]c4c3)nc(Nc3ccc(N4CCOCC4)cc3)c2n1 [Entospletinib] | 0.904
CC[C@H](Nc1ncnc2[nH]cnc12)c1nc2cccc(F)c2c(=O)n1-c1ccccc1 [Idelalisib] | 1.07

Same assay, conditions: 1 µM; 120 h; vemurafenib co-treatment 8 µM

Compound | cell viability
CC(=O)O[C@]1(C(C)=O)CC[C@H]2[C@@H]3CCC4=CC(=O)CCC4=C3[C@@H](c3ccc(N(C)C)cc3)C[C@@]21C [Ulipristal acetate] | 1.04
CCN1CCN(Cc2ccc(Nc3ncc(F)c(-c4cc(F)c5nc(C)n(C(C)C)c5c4)n3)nc2)CC1 [Abemaciclib] | 0.669 (active)
Nc1nc(F)nc2c1ncn2[C@@H]1O[C@H](COP(=O)(O)O)[C@@H](O)[C@@H]1O [Fludarabine Phosphate] | 1.16
N.N.O=C([O-])C[O-].[Pt+2] [Nedaplatin] | 1.18
O=c1cc(-c2ccc(O)cc2)oc2cc(O)cc(O)c12 [Apigenin] | 0.991
C[C@@H]1O[C@@H](OC[C@H]2O[C@@H](Oc3c(-c4ccc(O)c(O)c4)oc4cc(O)cc(O)c4c3=O)[C@H](O)[C@@H](O)[C@@H]2O)[C@H](O)[C@H](O)[C@H]1O [Rutin] | 0.929
O=C(O)C1CSCN1 (stereo not drawn) [Thioproline] | 1.08
CC(C)CN(C[C@@H](O)[C@H](Cc1ccccc1)NC(=O)O[C@H]1CCOC1)S(=O)(=O)c1ccc(N)cc1 [Amprenavir] | 0.833
CN(CCOc1ccc(CC2SC(=O)NC2=O)cc1)c1ccccn1.O=C(O)/C=C\C(=O)O (stereo not drawn) [Rosiglitazone maleate] | 1.12
COc1cccc2c1C(=O)c1c(O)c3c(c(O)c1C2=O)C[C@@](O)(C(=O)CO)C[C@@H]3O[C@H]1C[C@H](N)[C@H](O[C@H]2CCCCO2)[C@H](C)O1 [Pirarubicin] | 0.0504 (active)
O=c1cc[nH]c(=O)[nH]1 [Uracil] | 1.01
COc1ccc2[nH]cc(CCNC(C)=O)c2c1 [Melatonine] | 0.839
CN(C)C/C=C/C(=O)Nc1cc2c(Nc3ccc(F)c(Cl)c3)ncnc2cc1O[C@H]1CCOC1 [Afatinib] | 0.792 (active)
CCN1CCN(Cc2ccc(Nc3ncc(F)c(-c4cc(F)c5nc(C)n(C(C)C)c5c4)n3)nc2)CC1.CS(=O)(=O)O [abemaciclib mesylate] | 0.723 (active)
CS(=O)(=O)O.Cc1ccc(NC(=O)c2ccc(CN3CCN(C)CC3)cc2)cc1Nc1nccc(-c2cccnc2)n1 [Imatinib Mesylate] | 1.1
S=c1nc[nH]c2nc[nH]c12 [Mercaptopurine] | 0.993
O=c1cc(O)c(Cl)c[nH]1 [Gimeracil] | 1.13
CNNCc1ccc(C(=O)NC(C)C)cc1.Cl [Procarbazine hydrochloride] | 1.25
CCOC(=O)[C@@H](N)Cc1ccc(-c2cc(O[C@H](c3ccc(Cl)cc3-n3ccc(C)n3)C(F)(F)F)nc(N)n2)cc1.O=C(O)CNC(=O)c1ccccc1 [Telotristat Etiprate] | 1.07
O=S(=O)([O-])CCS.[Na+] [Mesna] | 1.08
